Assay outcomes from PubChem.
Most compounds without a hit are left out; they make up all but 11% or so of the library.
AMA1 RON2 block: qHTS for Inhibitors of AMA1-RON; Towards Development of Antimalarial Drug Lead: Primary Screen; AlphaScreen AMA1-biotinylated RON2 peptide binding; Potency, µM (titrated, usually from 58.2 µM), inactives show top-dose activity change, negative = inhibition, usual class: inhibitors; 0.2% of 360,000 active; AID 720542, 2013;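 note: 0% = vehicle wells and -100% = peptide control; nearly all actives have a fitted effect of over 45% in size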
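AMA1 (3D7) with his tag at 25 nM final met compounds first, then biotinylated RON2 peptide at 25 nM; detection used donor plus acceptor beads, 10 µg/mL apiece, read by AlphaScreen after 30 min at room temperature.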
Pf growth 48h: Primary qHTS for delayed death inhibitors of the malarial parasite plastid, 48 hour incubation | 5.9% of 310,000 active | P. falciparum luciferase growth in erythrocytes, 48 h | Potency, µM (series often up to 28.7 µM), inactives show top-dose activity change, negative = inhibition, usual class: inhibitors; note: % is set by controls: 0 for no effect and ±100 for the full control effect
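Firefly luciferase activity from engineered P. falciparum reports growth; inhibitors lower the luminescent signal. Cultures contained 2% hematocrit erythrocytes at 0.1% final parasitemia.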
Sm TGR inh: qHTS Assay for the Inhibitors of Schistosoma Mansoni Peroxiredoxins. Schistosoma mansoni thioredoxin glutathione reductase (TGR), Q962Y6. 3% of 360,000 active. Potency, µM (series often up to 114 µM), for inactives: top-dose activity change, negative = inhibition, actives largely listed as inhibitors. purified TGR, DTNB reduction, TNB absorbance 405 nm. AID 485364, 2010; note: % is set by controls: 0 for no effect and ±100 for the full control effect; nearly all actives have a fitted effect of over 60% in size
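Kinetic colorimetric format: TGR-catalysed, NADPH-driven DTNB reduction monitored via TNB absorbance. Enzyme dispensed at 20 nM; compound exposure 15 min at room temperature before reaction start.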
NS1 inh: qHTS Assay for Inhibitors of Influenza NS1 Protein Function | Potency, µM (top dose mostly 46.1 µM), inactives show at the top dose activity, positive = more growth | 0.4% of 270,000 active; calls by dose curve; note: actives are rising curves; nearly all actives have a fitted effect of over 50% in size
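A cell-based growth assay was used: compounds that relieve NS1-induced slow growth of budding yeast raise OD600. Assay medium was yeast nitrogen base with ammonium sulphate and -URA supplement, pH 6.0, with 2% galactose.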
Pf growth 96h: Primary qHTS for delayed death inhibitors of the malarial parasite plastid, 96 hour incubation. AID 504834, 2011. Potency, µM (doses to about 28.7 µM), without a hit: top-dose activity change, negative = inhibition, actives largely listed as inhibitors. P. falciparum luciferase reporter growth, 96 h. 6.9% of 320,000 active; note: % is set by controls: 0 for no effect and ±100 for the full control effect
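P. falciparum expressing integrated firefly luciferase, in erythrocytes at 2% hematocrit, 0.05% parasitemia, incubated with compounds 96 h at 37 C, 5% CO2. Growth inhibition read as loss of luminescence; two-generation exposure targets delayed-death apicoplast inhibitors.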
Numbers without * were called inactive; ? = inconclusive; / = no result shown; [ ] = another dose, or the depositor's remark. Unless noted, calls come from the whole dose curve; as a rule, active = well fitted curve in the direction sought with a large enough effect; inconclusive = small, poorly fitted or top-dose-only effect, or another doubt; inactive = no such curve, though single readings can be large; an effect the other way counts as inactive or inconclusive. Potency is the fitted concentration of half-maximal effect.

SMILES | AMA1 RON2 block | Pf growth 48h | Sm TGR inh | NS1 inh | Pf growth 96h
CCCCN(C(=O)CSc1nnc(-c2ccc(Cl)cc2)o1)c1c(N)n(CC(C)C)c(=O)[nH]c1=O | -12%[11.6 µM] | 13µM* | 0% | / | ?
COc1ccc2[nH]c(C(=O)N3CCNCC3)cc2c1OC | 6% | ? | -29% | 4% | ?
CC(/C=N/n1c(-c2n[nH]c3c2CCC3)n[nH]c1=S)=C\c1ccco1 | 75% | 0% | 35µM* | 13% | 17%
COc1cc(C#Cc2c(C=O)n(C)c3ccccc23)cc(OC)c1 | 28% | ? | -5% | / | ?
COc1ccc(NC(=O)C2CCC(CNS(=O)(=O)c3cccs3)CC2)cc1OC (centres undefined) | -1% | ? | 3% | / | -20%
CCCC[N+]12C3C[C@H](C4[C@H](O)[C@]5(C[C@@H]41)c1ccccc1N(C)[C@@H]35)[C@H](CC)[C@H]2O (some centres undefined) | 2% | 13µM* | 0% | -2% | ?
COc1ccc2c3n(nc2c1)CCN=C3c1ccc(C)cc1 | -5% | 0% | -8% | / | ?
O=C(OCC(=O)N1CCCc2ccccc21)c1ccc(S(=O)(=O)C(F)F)cc1 | 0% | ? | -33% | / | -4%
CC(=O)c1c(C)[nH]c(C(=O)N2CCN(S(=O)(=O)c3ccc(C)cc3C)CC2)c1C | -4% | ? | -13% | / | ?
CN(C)CCCN1c2ccccc2CCc2ccc(Cl)cc21 | -13% | 13µM* | -26% | -33% | ?
Cc1ccc(-n2nc3c(=O)n(CCCC(=O)NCCN4CCN(C)CC4)nc(C)c3c2C)cc1 | 6% | ? | 0% | 5% | 12µM*
Cc1ccc(NC(=O)c2cccc(N3C(=O)C4C5CCC(C5)C4C3=O)c2)c(C)c1 (centres undefined) | 11% | 10µM* | 1% | -8% | 17%
Cc1cc(Br)cc(C)c1NC(=O)c1cnc2ccccn2c1=O | / | / | -2% | / | /
COc1cc(NC(=O)c2ccc(-n3cnc4cccnc43)cc2)cc(OC)c1 | / | / | 3% | / | /
Cc1cccc(-c2nc(=S)c3c(n2Cc2ccco2)CCCC3)c1 | 53% | -22% | 20µM* | 1% | /
COc1ccc(OCC(=O)NNC(=O)Cn2c(=O)cnc3ccccc32)cc1 | 76% | 1% | -2% | / | 13%
COCCCNC(=O)c1ccc([N+](=O)[O-])cc1 | -4% | 30% | -2% | / | 5%
C[C@H]1c2cccc(O)c2C(O)=C2C(=O)[C@]3(O)C(O)=C(C(N)=O)C(=O)[C@@H](N(C)C)[C@@H]3[C@@H](O)[C@@H]21 | ? | 4.7µM* | 28% | -1% | 0.74µM*
CCOC(=O)CNC(=O)c1cccnc1Oc1ccc(Cl)cc1 | 2% | 34% | 29% | 2% | -11%
COc1ccc(Nc2cc(C)nc(NCc3ccccc3)n2)cc1 | ? | 0.47µM* | 19% | -34% | 1.7µM*
CCCCCCCCCCn1c2c(c(=N)c3c1CCC3)CCC2 | -6% | 0.26µM* | -1% | -165% | 0.12µM*
O=C(/C=C/c1ccc(F)cc1)N1CCN(S(=O)(=O)/C=C/c2ccccc2)CC1 | -10% | -17% | 0% | / | -21%
COc1ccc2nc(N3C(=O)CC(Cc4ccc(C)cc4)C3=O)sc2c1 (centres undefined) | 3% | -2% | 5% | 8% | 64%
O=C(CN1CCOCC1)c1ccc(Br)cc1 | 3% | 22% | 35µM* | -38% | 64%
Cc1ccc(C2Nc3ccccc3C(=O)N2Cc2ccco2)cc1 (centres undefined) | -10% | ? | -28% | -41% | 15µM*
SMILES | AMA1 RON2 block | Pf growth 48h | Sm TGR inh | NS1 inh | Pf growth 96h
COc1ccc(NC(=O)COc2ccc(/C=N/n3c(C)nnc3C)cc2OC)cc1 | -2% | / | -3% | -17% | 12µM*
O=C(Nc1ccccc1C(F)(F)F)C(O)(c1ccccc1)C1CCCCC1 (centres undefined) | 5% | ? | 4µM* | / | 2%
CN(C)c1nc(N)nc(Nc2ccccc2C#N)n1 | 12% | -5% | 0% | ? | 13µM*
COc1cccc(NC(=O)CN(C)CC(=O)c2c(C)[nH]c3ccccc23)c1 | 3% | ? | 18µM* | / | 12µM*
Cc1cc(C)c2nc(NC(=O)C3CC(=O)N(Cc4ccco4)C3)sc2c1 (centres undefined) | -9% | 19% | -25% | / | -10%
N#Cc1ccccc1NCC(=O)N1CCN(S(=O)(=O)c2ccccc2)CC1 | 1% | ? | ? | / | ?
Cc1cccc(C2c3[nH]c4ccccc4c3CCN2C(=O)Cc2nc(-c3ccccc3)n[nH]2)n1 (centres undefined) | -23% | 12µM* | 4% | 12% | 17%
COc1ccc(NCc2nnc(SCC(=O)Nc3ccc(OC)cc3)n2C)cc1 | -11% | -11% | 15% | 5% | 2%
COC(=O)c1ccccc1NC(=O)CCS(=O)(=O)c1ccc(Br)cc1 | 38% | -31%[1.15 µM] | 10µM* | -3% | ?
CC(Nc1cc(N2CCN(S(=O)(=O)N(C)C)CC2)ccc1[N+](=O)[O-])c1ccccc1 (centres undefined) | -18% | 15µM* | / | -2% | 182%
COc1ccc(Cl)cc1C(=O)Nc1ccc2nc3n(c(=O)c2c1)CCCC3 | 0% | ? | 1% | -1% | 2.1µM*
Cc1cccc(NC(=O)c2ccco2)c1C | 0% | 4% | -21% | 6% | 10µM*
O=[N+]1C2=C(CCCC2)N([O-])C12CCCC2 | 45% | 15% | -31% | 6% | 31%
COCCCNC(=O)C1CC(=O)N(C2CCCC2)C1 (centres undefined) | 0% | 2% | 5% | -1% | 10µM*
COc1ccc(-c2noc(CN(C)CCC3CCCCO3)n2)cc1 (centres undefined) | -26% | ? | -6% | -1% | -28%
CC(C)OC(=O)N(C)C[C@H]1OCc2cn(nn2)CCCC(=O)N([C@H](C)CO)C[C@@H]1C | -6% | / | / | / | /
Cn1ccc2c(N(c3ccccc3)C3CCCCC3)cc3c(c21)C1CCC3O1 (centres undefined) | -1% | / | / | / | /
CCOC(=O)C(C)Sc1nnc(NC(=O)c2cccc([N+](=O)[O-])c2C)s1 (centres undefined) | -2%[2.32 µM] | -6% | 3% | 4% | ?
COc1ccc(-c2onc(C)c2-c2ccccc2)c(O)c1 | -10% | / | 1% | -11% | -21%
CC(C)OC(=O)c1c(N)n(CC2CCCO2)c2nc3ccccc3nc12 (centres undefined) | 7% | ? | 3% | -9% | 49%
O=C1/C(=C\Nc2ccc(Cl)cc2)CCN1c1ncccn1 | 1% | 203% | 16µM* | 0% | 224%
COc1cc(C)nc(NCc2ccccc2)n1 | -10% | 3% | -2% | 3% | ?
Cc1cccc(C2c3[nH]c4ccccc4c3CCN2C(=O)c2cc(CC(C)C)nc(C)n2)n1 (centres undefined) | -5% | 12µM* | -1% | -7% | ?
